# MITF primary: MITF inhibitors, primary screen, biochemical, AlphaScreen, human. hit rate 0.91% among 650,000. AlphaScreen MITF homodimerization, bead proximity signal. Microphthalmia-associated transcription factor (Homo sapiens), O75030. inhibition, % at 2.6 µM; in the data active = inhibition above about 50%;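 also: 0% = vehicle wells with protein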
# FBW7 activator: FBW7 E3 ligase activators, primary screen, biochemical, AlphaScreen, human. AID 1259310, 2017. F-box/WD repeat-containing protein 7 (Homo sapiens), Q969H0. hit rate 0.13% among 650,000. AlphaScreen FBW7–phospho-cyclin E peptide binding, activator screen. normalized activity (activation), % at 26.1 µM; in the data active = normalized activity above about 1.9%;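 also: purified mutant Fbw7 with reduced substrate affinity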
# TEAD-YAP inh: TEAD-YAP interaction inhibition, primary screen, TEAD-YAP interaction inhibitor project, luminescence, HEK-TIYL cells. TEAD-Gal4/YAP UAS-luciferase luminescence. inhibition, % at 9.12 µM. hit rate 1.4% among 640,000; in the data active = inhibition above about 32%;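 also: 0% = median of test compound wells and 100% = reference inhibitor wells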
# GPR151 activ: activators of human GPR151, primary screen, cell-based, PathHunter beta-arrestin, luminescence. G-protein coupled receptor 151 (Homo sapiens), Q8TDV0. PathHunter beta-arrestin GPR151 cells. activation, % at 11.2 µM. hit rate 1% among 650,000. AID 1508602, 2020; in the data active = activation above about 4.9%;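 also: 0% = median of compound wells and 100% = cells with positive control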
# Target sequence (Q8TDV0 whole entry, looked up): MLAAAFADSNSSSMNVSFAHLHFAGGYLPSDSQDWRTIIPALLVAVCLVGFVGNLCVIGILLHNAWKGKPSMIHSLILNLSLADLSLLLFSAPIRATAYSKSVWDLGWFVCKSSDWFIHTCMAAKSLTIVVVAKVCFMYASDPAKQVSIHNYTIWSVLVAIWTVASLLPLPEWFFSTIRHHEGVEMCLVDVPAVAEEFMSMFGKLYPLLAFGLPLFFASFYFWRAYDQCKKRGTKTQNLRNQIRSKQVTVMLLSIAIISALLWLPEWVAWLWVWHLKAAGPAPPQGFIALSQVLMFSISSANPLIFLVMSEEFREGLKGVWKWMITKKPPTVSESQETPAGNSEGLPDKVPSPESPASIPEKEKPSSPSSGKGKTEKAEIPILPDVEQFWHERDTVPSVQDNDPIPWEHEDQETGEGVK
# GPR151 confirm: GPR151 activators, triplicate retest, confirmation, cell-based, PathHunter beta-arrestin, luminescence; activation, % at 11.2 µM; shares compounds with GPR151 activ; 6,700 tested, under 10 active; GPR151 PathHunter beta-arrestin cells, 90 min; % of EA-reagent control over plate median;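 active = mean percent activation across replicates above the confirmation screen cutoff of 4.91%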
# GPR119 ag: GPR119 activators in beta-arrestin cells, counter-screen for GPR151 activator project, cell-based, PathHunter beta-arrestin, luminescence, triplicate. 90 min; 0 = compound-well median, 100 = enzyme-acceptor control. hit rate 0.3% among 6,700. shares compounds with GPR151 activ. activation, % at 11.2 µM;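 active = mean percent activation in the counterscreen above 29.09%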;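 also: counterscreen on off-target GPR119 to flag nonselective hits from the GPR151 activator screen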
# The depositor's hits bear a star; x = no result given; ! = a repeat was not active. Hits are enriched below; roughly 3.4% of the tested compounds scored in any of these assays.
SMILES,MITF primary,FBW7 activator,TEAD-YAP inh,GPR151 activ,GPR151 confirm,GPR119 ag
Cc1sc(NC(=O)CN(C(=O)c2ccc(Cl)cc2)C2CCCC2)c(C(N)=O)c1C,-15,0,20,0,x,x
Cc1c(C(=O)N2CCN(C)CC2)sc2ncn(CC(=O)N3CCCCC3)c(=O)c12,7,0,-5,1,x,x
COC(=O)c1ccc(C)c(NS(=O)(=O)c2ccc(F)cc2)c1,-1,0,-4,-2,x,x
O=C(CCNC(=O)/C(=C\c1cccc(Br)c1)NC(=O)c1ccco1)OCc1ccccc1,9,0,0,-2,x,x
Cc1ccc(NS(=O)(=O)c2cc(C(=O)NC3CCCC3)ccc2C)cc1,1,0,-3,1,x,x
CC(=O)O[C@]1(C(C)=O)CC[C@H]2[C@@H]3C=C(Cl)C4=CC(=O)CC[C@]4(C)[C@H]3CC[C@@]21C,16,0,x,5.2*,0,15
O=C(c1ccco1)N1CCN(c2nccn3c(-c4ccccc4CO)cnc23)CC1,-7,0,-1,-2,x,x
Cc1noc(C)c1-c1nc(NCCOc2ccccc2)c2ncn(CCN3CCCC3=O)c2n1,11,0,5,6.1*,0,-8
CCc1ccc(CNCc2cc(NC(=O)c3ccccn3)cc(C(=O)N(C)C)c2)cc1,-5,0,2,10*,1,10
Cc1ccc(OCC(=O)Nc2nnc(S(=O)(=O)NCc3ccccc3)s2)cc1,-9,0,-26,8.7*,1,-1
Nc1cccc(-c2cc(Nc3ccc(Oc4ccccc4)cc3)nc(N)n2)c1,7,0,52*,4.9*,1,-7
CCC(C)(C)C1CCc2c(sc(NC(=O)c3ccccc3OC)c2C(N)=O)C1 (configuration not stated),-3,0,-3,8.1*,0,5
CCOC(=O)N1CCC(NC(=O)c2ccc(Sc3ccc(Br)cc3)c([N+](=O)[O-])c2)CC1,2,0,4,1,x,x
C=CCn1c(COc2ccc(OC)cc2)nc2ccccc21,-4,0,-59,-1,x,x
O=Cc1ccc(-c2nccnc2NS(=O)(=O)c2cccc(Cl)c2)cc1,8,0,9,5.0*,0,-6
Nc1nnc(SCC(=O)Nc2nnc(SCC(=O)Nc3ccc(Cl)c(Cl)c3)s2)s1,-7,0,3,0,x,x
O=C(O)CN1CC2([N+](=O)[O-])C=CC(=O)C([N+](=O)[O-])(C1)C2CC(=O)c1ccccc1 (configuration not stated),8,0,2,-1,x,x
CCOC(=O)c1cc2c(c(CSc3nc4ccccc4c(=O)n3Cc3ccc4c(c3)OCO4)c1)OCOC2,-7,0,-7,4.9*,3,10
O=C(Nc1ccc(N2CCOCC2)cc1)c1ccnc(N2CCOCC2)c1,10,0,-8,5.5*,-1,6
CCOc1ccc(NC(=O)Nc2cccn(Cc3ccc(C)cc3)c2=O)cc1,2,0,9,-1,x,x
Cn1cc(CCC(=O)NC2CCN(Cc3ccccc3)CC2)c2ccccc21,1,0,-4,5.9*,2,1
CC(C)(C)c1nc(Cc2ccc([N+](=O)[O-])cc2)no1,-1,0,0,8.6*,-1,2
COc1cc2c(cc1OC)CN(Cc1cccc([N+](=O)[O-])c1)CC2,12,0,-2,8.0*,1,13
O=C(OCc1nc2ccccc2s1)c1ccc(O)cc1,6,0,-13,-6,x,x
COCCN1C(=O)CC[C@@H]2CN(C(=O)c3ccc(OC)cc3)CC[C@@H]21,-3,0,4,-1,x,x
SMILES,MITF primary,FBW7 activator,TEAD-YAP inh,GPR151 activ,GPR151 confirm,GPR119 ag
COc1ccc(CCNc2ccnc(Nc3ccc(-n4ccnc4)cc3)n2)cc1,0,0,82*,6.5*,2,38*
COc1cccc(CNC(=S)NC2CCCC2)c1,-7,0,4,6.3*,0,-7
COC(=O)c1ccc(NC(=O)COc2ccc(C34CC5CC(CC(C5)C3)C4)cc2)cc1,5,0,7,5.3*,-1,3
Cc1ccc(C(=O)C2C(c3ccccc3F)NC(=O)NC2(O)C(F)(F)F)cc1 (configuration not stated),-6,0,-2,6.9*,1,6
CCC(=O)Nc1nn2c(CC(C)C)nnc2s1,-13,0,6,5.0*,0,-6
CCCCNc1nc2cc(OC)c(OC)cc2c2nc(-c3cccnc3)nn12,-7,0,-14,0,x,x
O=C(O)CCCc1c[nH]c2ccccc12,7,0,-6,5.0*!,0,3
COc1cccc(NC(=O)C(CC(C)C)N2Cc3ccccc3C2=O)c1 (configuration not stated),12,0,6,2,x,x
CC(=O)NC(=C(Cl)Cl)c1ccccc1,-4,0,2,1,x,x
COc1ccc(NC(=O)CN(C)S(=O)(=O)c2ccc(Cl)cc2)cc1Cl,0,0,6,10*,0,-6
CCOc1cc(/C=C2/C(=N)N3N=C(CC)SC3=NC2=O)cc(Cl)c1OCCOc1ccc(C)cc1C,5,0,-1,1,x,x
O=C(Oc1ccc2c(-c3cc4ccccc4oc3=O)cc(=O)oc2c1)C1CC1,-2,0,8,9.2*,0,1
Cc1ccc(-c2nnc(Nc3ccc(Br)cc3)c3ccccc23)cc1S(=O)(=O)N1CCOCC1,-10,0,3,5.0*,0,2
C=C(C)c1cccc(C(C)(C)NC(=O)Nc2ccccc2F)c1,15,0,18,9.5*,0,-8
O=C(NCCCN1CCCC1=O)c1cnc(N2CCCC2CO)s1 (configuration not stated),-7,0,0,1,x,x
CCCOc1ccccc1NC(=O)COc1ccc(C#N)cc1,5,0,5,12*,0,3
CCCNC(=O)C(CC)n1ncn2c(cc3occc32)c1=O (configuration not stated),3,0,2,0,x,x
Cc1cccc(-n2nc3c(c2NC(=O)c2ccc(OC(C)C)cc2)CS(=O)(=O)C3)c1C,-1,0,5,1,x,x
COc1ccc(C(=O)Nn2c(SCc3ccc(Cl)cc3)nc3ccccc3c2=O)cc1,-2,0,30,0,x,x
CC(=O)Nc1ccc(-n2c(C)cc(C=C3C(=O)N(C)C(=O)N(C)C3=O)c2C)cc1,-1,-1,1,1,x,x
Cc1cc2ncn(-c3ncnc4sc5c(c34)CCCC5)c2cc1C,5,1,-22,4.9*,2,13
CC(C(=O)Nc1ncn[nH]1)c1ccc([N+](=O)[O-])cc1 (configuration not stated),8,-1,12,-1,x,x
O=C(NCc1ccc(F)cc1)c1ccc2nc(-c3cccs3)c(-c3cccs3)nc2c1,2,0,11,4.9*,0,3
CC(=O)c1cccc(-c2cnc3c(NC(CO)C(C)C)nccn23)c1 (configuration not stated),-3,-1,4,-1,x,x
O=C(COc1ccccc1)NC(=S)Nc1ccc(Cl)cn1,9,0,-3,3,x,x

# Source: PubChem (The Scripps Research Institute Molecular Screening Center)
